Assay results reported in ChEMBL document CHEMBL3433997, “St. Jude Leishmania screening dataset” (2016).

Target: Hexose transporter 1 (Plasmodium falciparum) (UniProt O97467)
Test: ST_JUDE_LEISH: Cytotoxicity at 2uM final concentration against transgenic Leishmania Mexicana promastigotes LmPfHT that are glucose transport deficient and complemented with the Plasmodium falciparum hexose transporter. Activity is measured by DNA content using SYBR green in vitro
Type: functional

Compared with `CCCCCCN1CCCN(Cc2cccc(NC(=O)c3cc4ccccc4s3)c2)CC1`, `O=C(Nc1ccc2c(c1)CCN2C1CCN(Cc2cccc(C(F)(F)F)c2)C1)c1ccco1` (stereo unspecified) is lower in inhibition: 3.42% for the first, 0.28% for the second.

First: CCN1CCN(c2ccc(Nc3c4ccccc4nc4ccccc34)cc2)CC1
Second: C=CCOc1cccc2c1CCN(CCN1CCC(NC(=O)c3ccc(-c4ccc(Cl)cc4)cc3)CC1)C2
The inhibition of the first is lower: 10.6% for the first, 11.3% for the second.

Going from `O=C(NCCCCNCC(Cc1cccc(O)c1)c1ccccc1)c1ccc(NC(=O)c2ccc(Cl)cc2)cc1` (stereo unspecified) to `CCc1ccc(C2CCN(CCCCNC(=O)c3ccc(-c4ccc(C#N)cc4)cc3)CC2)c(OCCO)c1`, the inhibition rises from -3.38% to 3.19%.

Compared with `CCCc1cc(OC)c(C[C@@H]2c3cc(O)c(Cl)cc3CCN2C)cc1OC`, `COc1cc(C(=O)NC2CC(C)(C)NC(C)(C)C2)ccc1-c1cc2cc(Cl)c(Cl)cc2[nH]1` is lower in inhibition: 2.87% for the first, -0.26% for the second.

Compared with `O=[N+]([O-])c1c(O)nc2c(c1O)CCC2`, `CCCCCCCCc1c(C)nc(C)c(I)c1O` is lower in inhibition: 4.36% for the first, 0.28% for the second.

Going from `CC(Oc1ccc(Cl)cc1)C(=O)N(C)C1CCN(CCCCCNC(=O)/C=C/c2ccc(Cl)c(Cl)c2)CC1` (stereo unspecified) to `Cc1onc(-c2ccccc2Cl)c1C(=O)Nc1cc(Cl)c(Cl)cc1Cl`, the inhibition rises from 3.1% to 5.64%.

Compared with `CC(Nc1nncc(-c2cccc(F)c2)n1)c1ccc(F)cc1` (stereo unspecified), `CS(=O)(=O)N(c1ccc(F)cc1)c1cc(C(=O)N[C@@H](Cc2ccccc2)[C@H](O)CNCc2cccc(C(F)(F)F)c2)cc(N2CCCC2=O)c1` is lower in inhibition: 9.2% for the first, -0.54% for the second.

First: OC(c1nnc(S)n1-c1ccccc1)C(O)c1nnc(S)n1-c1ccccc1 (stereo unspecified)
Second: CCC(C)(CC)C(=O)n1ncc2c3c(N)nc(N)nc3ccc21
The inhibition of the first is lower: 8.57% for the first, 79.2% for the second.
